Compound activity deposited in PubChem BioAssay by National Center for Advancing Translational Sciences (NCATS).
IL-1B inflam inh: inhibitors of inflammasome signaling (IL-1 beta secretion); THP-1 LPS/ATP IL-1B secretion, AlphaLISA, 16 h; stronger effect = lower value; activity change, % at 57.5 µM; 360,000 compounds, 4.7% hits; in the data active means activity change below about -50%; inconclusive means mostly about -30% to -49%
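THP-1 cells pretreated 1 hr with compounds (up to 57.5 uM final), then stimulated with LPS (250 ng/mL final) plus ATP (1.25 mM final); secreted IL-1B measured by AlphaLISA after 16 hr, decreased signal indicating inhibition.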
DT40 TDP1 no CPT: qHTS for Inhibitors of human tyrosyl-DNA phosphodiesterase 1 (TDP1): qHTS in cells in absence of CPT; DT40 Tdp1-/- hTDP1 cells, no CPT, ATP luminescence, 48 h; Potency, µM (series often up to 46.2 µM), inactives show top-dose activity change, negative = growth inhibition, actives largely listed as inhibitors; 420,000 compounds, 15% hits; AID 686978, 2013; further: potency means the concentration at half of the fitted maximal effect; nearly all actives have a fitted effect of over 55% in size
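Camptothecin absent (DMSO only). Human TDP1-complemented DT40 knockout cells, 400 cells/well, 37 °C for minimum 48 hr; ATP measured via CellTiter-Glo, 30 min dark incubation, luminescence.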
HT1080 IDH1KD tx: HT-1080 IDH1 knockdown cell toxicity (counter line); HT-1080 IDH1 knockdown viability, ATP luminescence, 48 h; Potency, µM (highest dose often 46.1 µM), for inactives: at the highest dose activity, negative = toxicity, usual class: cytotoxic; 360,000 compounds, 2% hits; AID 686971;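 further: potency means the concentration at half of the fitted maximal effect; 0% = DMSO wells and -100% = cell-free medium wells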
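Cytotoxicity counter-line: IDH1KD HT-1080, 48 h, CellTiter-Glo. Curves classed by r2, magnitude and activity.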
ELG1 DNA repair: blocks ELG1-dependent DNA repair in HEK293T cells; HEK293T ELG1-luciferase reporter, luminescence, 16 h; DNA damage induced by 5-fluorouridine; Potency, µM (titrated, usually from 46.1 µM), for the others: top-dose activity change, negative = inhibition, most hits filed as inhibitors; 330,000 compounds, 2.3% hits; AID 504467; further: potency means the concentration at half of the fitted maximal effect; nearly all actives have a fitted effect of over 55% in size
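Luminescence from the luciferase reporter, measured 30 min after ONE-Glo reagent at room temperature, was the read-out. Beforehand, 2,000 cells per well were exposed for 16 hr at 37 °C to 5-fluorouridine together with compound or vehicle.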
HT1080-NT tox: kills 2HG-producing HT-1080-NT fibrosarcoma cells; Potency, µM (highest dose often 46.1 µM), without a hit: at the highest dose activity, negative = less viability, most hits filed as cytotoxic; HT-1080-NT fibrosarcoma viability, CellTiter-Glo ATP luminescence, 48 h; 360,000 compounds, 1.6% hits;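 further: NT is the 2HG producing partner of a matched IDH1 knockdown line; potency means the concentration at half of the fitted maximal effect; 0% = DMSO-treated cells and -100% = media-only wells without cells; nearly all actives have a fitted effect of over 55% in size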
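HT-1080-NT fibrosarcoma cells (2HG-overproducing), 750 cells/well in RPMI with 5% FBS, dosed after 2 h and incubated 48 h at 37C. CellTiter-Glo luminescence normalized to DMSO and no-cell wells; concentration-response curves fitted and classed.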
DT40 TDP1 CPT: growth inhibition of DT40 Tdp1-/-;hTDP1 cells with camptothecin (screen for TDP1 inhibitors); Potency, µM (highest dose often 46.2 µM), for the others: top-dose activity change, negative = growth inhibition, most hits filed as inhibitors; AID 686979; chicken DT40 Tdp1-/-;hTDP1 cells + 20 nM CPT, ATP luminescence, 48 h; 420,000 compounds, 12% hits; further: potency means the concentration at half of the fitted maximal effect; nearly all actives have a fitted effect of over 55% in size
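Chicken DT40 Tdp1-/- cells stably complemented with human TDP1 were seeded at 400 cells/well in medium containing 20 nM camptothecin, exposed to pin-transferred compounds, and grown at 37 °C for at least 48 hr. Viability was read as ATP luminescence.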
The depositor's hits bear a star; ? = inconclusive; nt = not tested or not shown. Rows were chosen to be rich in hits. Some 19% of all compounds tested hit in one or more screens of this group. Unless noted, the call rests on the fitted dose curve; in most records, active means well fitted curve in the direction sought with a large enough effect; inconclusive means small, poorly fitted or top-dose-only effect, or another doubt; inactive means no such curve, though single readings can be large; an effect the other way counts as inactive or inconclusive. Unless noted, on the % scale 0 is the no-effect control and ±100 the full control effect.

SMILES | IL-1B inflam inh | DT40 TDP1 no CPT | HT1080 IDH1KD tx | ELG1 DNA repair | HT1080-NT tox | DT40 TDP1 CPT
Cc1nc2ccccc2n2c(-c3ccccc3)c3c(=O)n(C)c(=O)n(C)c3c12 | 1.4 | 14.6µM* | -3.7% | -18.6% | 15.8% | ?
CCC(C)NC(=O)c1cccc(C)c1 (stereo not given) | 3.3 | 1.4% | -4.0% | -11.9% | 20.2% | 4.0%
O=C(CCCn1c(=O)[nH]c2ccccc2c1=O)NCCSCc1ccccc1 | 20.5 | -25.0% | 0.0% | 4.3% | -22.6% | -21.1%
CCCc1ccc(C(O)c2ncc(-c3cccc(C)c3)[nH]2)cc1 (stereo not given) | -16.4 | ? | ? | nt | ? | ?
CCN(CC)S(=O)(=O)c1ccc(N2CCOCC2)c(NC(=O)CCOc2ccccc2)c1 | -10.4 | 14.6µM* | 2.3% | ? | 4.7% | ?
COCCn1c(SCC(=O)Nc2ccc(Cl)c(S(=O)(=O)N(C)C)c2)nc2ccccc21 | 0.0 | 16.4µM* | -20.8% | 18.4µM* | -22.7% | ?
CCN(C1CCCCC1)S(=O)(=O)CCNC(=O)c1ccc(OC)cc1 | -5.8 | ? | 6.6% | nt | 9.4% | ?
COc1cccc(C=O)c1OCCCOc1cccc2cccnc12 | 14.0 | 20.6µM* | ? | ? | ? | ?
COc1ccc(N(C(=O)Cc2cccs2)C(C(=O)NC2CCCCC2)c2cccn2C)cc1OC (stereo not given) | -5.6 | -17.7% | -0.2% | -3.6% | 1.3% | -1.0%
Cc1cccc2c1-c1sc(C(=O)NCCCN3CCC(C)CC3)cc1CO2 | ? | ? | ? | 18.3% | ? | ?
COc1ccc(OC)c(CC(=O)N2CCc3cc(OC)c(OC)cc3C2)c1 | -2.1 | ? | -3.4% | -7.6% | 0.0% | 0.13µM*
O=C(COc1ccc(Br)cc1CNC1CCCC1)Nc1ccccc1 | -62.6* | 18.4µM* | ? | -7.7% | ? | ?
CN(CC(=O)Nc1ccc(S(=O)(=O)N2CCCC2)cc1)CC(=O)Nc1cccc(F)c1 | -17.1 | 23.1µM* | -16.3% | ? | -0.3% | 18.4µM*
Cc1cc(C(=O)NNC(=O)c2ccccc2F)c2ccccc2n1 | 6.7 | 13.1% | 2.4% | 14.6% | 0.0% | 3.5%
O=C(CN1C(=O)COc2ccc(S(=O)(=O)N3CCOCC3)cc21)NCc1ccccn1 | 5.1 | 5.5% | 8.8% | 3.7% | -0.8% | -2.8%
CC1=C(C(=O)OC2CCCCC2)C(c2ccccc2)NC(=O)N1 (stereo not given) | -12.0 | ? | -21.9% | -12.2% | -20.4% | ?
CNc1nc(-c2ccccc2C)nc2ccccc12 | nt | -19.7% | nt | nt | nt | ?
CCOC(=O)C(=NO)C1=CSC2=NNC(C)(C)N12 | -0.8 | 20.6µM* | -17.1% | nt | -7.6% | ?
CC1(C(=O)NCCCNc2ncc(C(F)(F)F)cc2Cl)C=CCN1C(=O)c1ccccc1 (stereo not given) | -77.2* | ? | -2.7% | 24.1% | 7.7% | ?
CC1CCCCN1C(=O)CSc1nnc(-c2cccc(Cl)c2)o1 (stereo not given) | nt | ? | nt | nt | nt | 16.4µM*
CCCCCCC(=O)Nc1nc(C)c(-c2csc(Nc3cc(Cl)ccc3C)n2)s1 | -6.8 | ? | -3.7% | -17.9% | -0.2% | -26.3%
CN(c1nc2ccccc2nc1Cl)S(=O)(=O)c1ccccc1 | -6.1 | 23.1µM* | 3.6% | ? | -3.5% | ?
O=C(NCc1ccccc1F)C(=O)NCC(c1ccc2c(c1)OCO2)N1CCOCC1 (stereo not given) | nt | -21.7% | nt | nt | nt | -8.7%
O=C(Nc1ccc(Cl)c(Cl)c1)OCCNC(=O)c1cccc(Cl)c1 | -14.0 | 11.6µM* | ? | -7.3% | ? | 6.51µM*
O=C(O)[C@@H]1CC(O)CN1C(=O)CCc1c[nH]c2ccccc12 (stereo not given in full) | 28.7 | -2.9% | 18.4% | ? | 14.4% | -13.3%
SMILES | IL-1B inflam inh | DT40 TDP1 no CPT | HT1080 IDH1KD tx | ELG1 DNA repair | HT1080-NT tox | DT40 TDP1 CPT
Cc1oc(-c2cccc(Cl)c2)nc1CSc1nc2ncccc2[nH]1 | nt | 20.6µM* | nt | nt | nt | ?
O=C(Nc1ccc(F)cc1)Nc1csc2ccccc12 | nt | 23.1µM* | ? | 3.5% | ? | 23.1µM*
COc1ccc(CCSc2n[nH]c(C(C)C)n2)cc1 | nt | -23.0% | nt | nt | nt | -26.9%
COC(=O)c1cc(NC(=O)Cc2cccs2)cc(C(=O)OC)c1 | 1.9 | -10.0% | -4.2% | ? | -8.0% | 4.3%
Cc1ccc(C(=O)Nc2cccc(C(F)(F)F)c2)cc1Nc1cncnc1 | 68.0 | 14.6µM* | -2.5% | ? | -0.8% | ?
CCOc1ccc(NC(=O)CSc2nnc(-c3ccco3)n2N)cc1 | 13.3 | 20.3% | -10.8% | 20.6% | -1.6% | 13.9%
O=C(NCCN1CCN(c2cccc(Cl)c2)CC1)c1ccc(CSc2nc3ccncc3[nH]2)cc1 | -63.0* | ? | ? | ? | ? | ?
COC(=O)c1cccc(NC(=O)Cc2nc(-c3ccccc3)sc2-c2ccc(C)cc2)c1 | 12.6 | 18.4µM* | 0.3% | ? | 0.2% | ?
CCOC(=O)C1=C(CC)Nc2ccccc2N/C1=N\S(=O)(=O)c1cc(Br)ccc1Br | 22.2 | ? | ? | ? | ? | -4.9%
CCNC(=O)Nc1ccc(-n2nc(C)c(C(=O)OCC)c2C)nc1 | 6.3 | ? | 0.2% | 3.1% | -0.1% | 18.4µM*
CCOc1cc2c3c(c1)C(C)=CC(C)(C)N3C(=O)C2=O | 67.4 | 2.59µM* | ? | -1.5% | 4.61µM* | 3.26µM*
Cc1ccc(C(=O)N2CCN(C34CC5CC(CC(C5)C3)C4)CC2)o1 | 4.9 | 6.9% | 0.6% | -11.0% | 0.0% | 1.4%
Cc1[nH]c(=O)[nH]c(=O)c1/C=N/NC(=O)CCNC(=O)OC(C)(C)C | -60.2* | 21.8% | 8.1% | -7.5% | 10.4% | -0.8%
COc1ccc(C(=O)C(=O)N2CCN(c3ccc(C)cc3)CC2)cc1OC | 28.2 | ? | 0.4% | nt | 11.0% | ?
CC(C)N(Cc1nc(-c2ccc(Cl)cc2)no1)C(=O)c1cccs1 | -5.2 | ? | ? | ? | -11.2% | -22.3%
O=C(CCN1C(=O)/C(=C/c2ccccc2F)SC1=S)NCCCn1ccnc1 | -16.6 | -25.5% | 0.0% | 1.0% | 0.7% | -17.8%
CCc1ccc(C2c3c(oc4ccc(F)cc4c3=O)C(=O)N2c2nc(C)c(C(=O)OC)s2)cc1 (stereo not given) | nt | 7.2% | nt | nt | nt | 0.1%
